Measurements: the OligoGym collection

Columns and labels:
Test in all cases: pooled miR-30 sensor sort-seq; sequence = guide strand
Details in all cases: shRNA
KRTAP13-2 = molecular target: KRTAP13-2
KRTAP13-1 = molecular target: KRTAP13-1
KRTAP10-2 = molecular target: KRTAP10-2
Further: reference of the scale not given here.

## TCCACATAGGACGTCTGGCAGC
KRTAP13-2
  sensor-assay potency score (higher = more potent): -2.1

## ACATAGGATGTCTGGCAGCTGG
KRTAP13-1
  sensor-assay potency score (higher = more potent): -1.73

## TAGACTGCTGGCAGCACGGAGA
KRTAP10-2
  sensor-assay potency score (higher = more potent): -0.939

## TAGGAAAAGCCACAGGAGGAGG
KRTAP13-1
  sensor-assay potency score (higher = more potent): -1.49

## TTGGTGCAGGCGCTGGAGCAGA
KRTAP10-2
  sensor-assay potency score (higher = more potent): -1.45

## TCCACATAGGATGTCTGGCAGC
KRTAP13-1
  sensor-assay potency score (higher = more potent): -1.92
